Screens deposited in PubChem BioAssay by National Center for Advancing Translational Sciences (NCATS).
Shown are actives, neighbours in structure and some others; about 2.8% of the full set was active somewhere.
KDM5B inhibitor – inhibitors of human KDM5B histone demethylase; Q9UGL1; KDM5B demethylase, FDH-coupled NADH fluorescence (FDH is formaldehyde dehydrogenase); Potency, µM (top dose mostly 57.7 µM), most hits filed as inhibitors; 220,000 tested, 2.6% active; active means well fitted inhibition curve with a large enough effect; inconclusive means small, poorly fitted or top-dose-only effect; inactive means no such curve, though single readings can be large or run the other way; further: nearly all actives have a fitted effect of over 70% in size
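qHTS format, multiple compound concentrations. Buffer 50 mM HEPES pH 7.5/0.01% Tween-20; 200 nM KDM5BΔAP final; 10 min compound preincubation; substrate-mix levels 12.5 µM peptide, 25 µM α-KG, 0.25 mM NAD⁺; 30 min RT; ΔRFU.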
IP6K1 inh – blocks human inositol hexakisphosphate kinase 1; IP6K1 kinase, ADP-Glo luminescence, 2 h; active compounds read low; activity change, % (series mostly up to about 58 µM); 140,000 tested, 0.81% active; in the data active means activity change below about -25%
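ADP-Glo luminescence measures ADP made by human IP6K1 during a 2 h RT reaction with ATP/IP6 (mix at 1.3 mM/130 uM); top library doses 57.5 and 19.1 uM final.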
Hits are given with their value; – = inactive; ? = inconclusive; · = no result shown.

SMILES	KDM5B inhibitor	IP6K1 inh
Cc1ccsc1CN1CC(Oc2ccccc2C(=O)NCc2ccccc2)C1	·	–
COC[C@@H]1CN(c2cnccn2)C[C@H]1C(=O)NCCc1ccccn1	20µM	–
Cc1ccc(Cl)c(C(=O)N2CCC(=O)N(CC3CC3)C(C(C)C)C2)c1 (centres undefined)	–	–
Cc1ccc(CNC(=O)c2ccc(-c3ccc(N4CCCCC4)nc3)cc2)o1	20µM	–
Cc1ccc(-c2noc([C@@H]3C[C@H](NS(=O)(=O)c4ccc(Cl)cc4)CN3C)n2)cc1	?	–
NC(=O)c1cccc(-c2ncc3c(n2)OCCN(Cc2ccc(F)cc2F)C3=O)c1	–	–
COc1ccc(-c2nnc(SCc3nc4ccccc4o3)o2)c(OC)c1	–	·
COc1ccc(-c2cn3cc(C(=O)NCc4cccc(OC)c4)nc3s2)cc1	·	–
COc1cc(F)ccc1-c1cc(-c2ccc(=O)[nH]c2)c2cncn2c1	?	–
O=C1CC2(CCN(S(=O)(=O)c3ccccc3)CC2)Oc2ccccc21	28µM	–
Cc1ccc2c(n1)OC(COc1ccccc1)CN(Cc1ccccc1)C2=O (centres undefined)	·	–
CCOc1ccc(S(=O)(=O)n2c(C)nc3ccccc32)cc1	·	–
CC(C)c1ccc(N2C(=O)[C@@H]3C[C@@H](NC(=O)C4CCN(c5nccc(C(F)(F)F)n5)CC4)CCN3C2=O)cc1	28µM	–
Cc1ccc(-c2ccccc2CN2CCC(C(=O)N3CCN(Cc4ccccc4)CC3)CC2)cc1Cl	·	–
COc1ccc(NC(=O)N2CCc3nc4cc(-c5ccccc5)[nH]n4c(=O)c3C2)c(C)c1	10µM	–
Cc1nn(-c2ccccc2)c2c1C(C)N(C1CN(C(=O)Nc3ccccc3F)C1)C2=O (centres undefined)	·	–
Cc1cc(C)c(Nc2ncnc3c2cnn3C)c(C)c1	?	–
O=C(NC1CCCC1)N1CCN(C(=O)c2nc3cccnc3n(C3CCCC3)c2=O)CC1	·	–
O=C(Cc1c[nH]c2ncc(-c3ccccc3)cc12)NCC1CCOCC1	?	–
CNC(=O)CCn1ncc2cc(OCc3ccccc3-c3ccc(F)c(Cl)c3)ccc21	?	–
CS(=O)(=O)N1CCc2cc(C(=O)CSc3nnc(C4CC4)n3C3CC3)ccc21	–	·
O=C(CCc1ccccc1)N1CCc2nc3cc(-c4ccccc4)[nH]n3c(=O)c2C1	?	–
O=C(CCc1ccc(CC2CCN(C(=O)NCC3CCCO3)CC2)cc1)NCC1CC1 (centres undefined)	·	–
CCc1ccc(CN2CCC3(CC2)Cc2ccccc2CNC3=O)cc1	–	–
O=C(c1ccoc1)N1CCCN(c2nnc3ccc(Cl)cn23)CC1	?	–
SMILES	KDM5B inhibitor	IP6K1 inh
COc1ccc(C(=O)N[C@@H]2CCC[C@@H]2C(=O)NCCc2ccccn2)cn1	–	–
CSCCNC(=O)c1cc(-c2ccc(Cl)cc2Cl)nc2c1cnn2C	·	–
COc1ccc(Cn2c(C(=O)O)c(CNCCc3ccco3)c3ccc(C)cc32)cc1	–	–
COCc1nnc(C2CC3(CCN(C(=O)c4ccc(C)s4)CC3)CN2C)o1 (centres undefined)	·	–
COc1cccc(-c2nc3cnccn3c2NCCC(=O)N2CCc3ccccc32)c1	22µM	–
Cc1ccc2cccc(OCCNC(=O)C3NCCc4[nH]cnc43)c2n1 (centres undefined)	14µM	–
O=C(Nc1ccc(Cl)cc1)N1CCN(C(=O)c2nc3cccnc3n(CCc3ccccc3)c2=O)CC1	·	–
O=C(CN1CCN(c2nc(-c3ccccn3)nc3scc(-c4ccccc4)c23)CC1)N1CCCC1	–	·
CCOC(=O)C1c2c(OC)ccc3c2C(=CC(C)(C)CO3)CN1Cc1ccc(NC(C)=O)cc1 (centres undefined)	·	–
CCCc1cc(C(=O)N2CCC(=O)N(CC3CC3)C(C(C)C)C2)n[nH]1 (centres undefined)	–	–
CSCC(=O)N[C@H]1CCN2C(=O)N(c3ccc(C(C)C)cc3)C(=O)[C@@H]2C1	–	–
O=C(Cc1c[nH]c2ncc(-c3cccc(CO)c3)cc12)N1CCOCC1	28µM	–
Cc1ccc(NC(=O)c2cc3n(n2)CC(c2ccc(Cl)cc2)OC3)cc1C (centres undefined)	?	–
CCN1CCN(C(=O)CNC(=O)c2cccc(-c3ccsc3)c2)CC1	·	–
O=C(NCc1cccc(C(F)(F)F)c1)c1nc2sccn2c1-c1cccnc1	·	–
Cc1ccc(NC(=O)C2CC(=O)N(c3n[nH]c4cccc(F)c34)C2)cc1C (centres undefined)	18µM	–
Cc1ccc(-c2nccc3c(=O)cc(N4CCN(C)CC4)oc23)cc1	40µM	–
COc1ccc(Nc2ccnc(N3CCC(C(=O)NC(C)C)CC3)n2)cc1	·	–
COCCNC(=O)c1cc(C2CC2)nc2onc(C3CCCN3)c12 (centres undefined)	56µM	–
CCCCCCOc1ccc(/C=C(/C#N)C(=O)c2ccccc2)cc1	–	·
COc1cc(F)cc(-c2cnc3[nH]cc(CC(=O)N4CCOCC4)c3c2)c1	35µM	–
Fc1ccc(-c2noc(-c3nnn4c3COC(c3ccc(F)cc3)C4)n2)cc1 (centres undefined)	–	–
CN(C)CCNC(=O)c1nc2nc(-c3ccccc3)c(Nc3ccc(F)cc3)cc2n1C	?	–
Cc1cccc(-n2nnnc2SCC(=O)c2ccc(Br)s2)c1	–	·
COC[C@@H]1CN(c2cnccn2)C[C@H]1C(=O)Nc1ccc(OC)nc1	25µM	–
SMILES	KDM5B inhibitor	IP6K1 inh
Cn1ncc(N2CCOC(CCNc3cnc4ccccc4n3)C2)cc1=O (centres undefined)	32µM	–
O=C(NC1CCc2nn(CC3CC3)c(=O)n2CC1)c1cc2ccccc2[nH]1 (centres undefined)	?	–
O=C(NCc1ccc(Cl)cc1)c1cnn2ncccc12	35.5µM	–
Cc1cc(C)cc(NC(=O)c2cc3n(n2)CC(c2ccc4c(c2)OCO4)OC3)c1 (centres undefined)	?	–
C=CCNC(=O)c1cc(-c2ccc3c(c2)OCO3)on1	–	·
O=C(Cc1ccc(Cl)cc1)N1CCC2(CC1)CN(C1CCC1)CC2CO (centres undefined)	?	–
COc1cc(-c2cc(C)c3cccc(OC)c3n2)cc2c1OCCN(C(=O)CCN)C2	28µM	–
CC(C)NC(=O)c1cn2cc(-c3ccccc3)sc2n1	·	–
COc1ccc(-c2cnc(Nc3cc(F)cc(N4CCOCC4)c3)c3c2CCO3)cn1	?	–
C[S+](=O)([O-])c1ccc(-c2cc(C(=O)NC3CCCC3)nn3cccc23)cc1	·	–
COCCNC(=O)c1cc(-c2ccc(OC)cc2)nc2c1cnn2C	·	–
O=C(c1ccc2oc(-c3ccncc3)nc2c1)N1CCCCC1	·	–
O=S(=O)(c1ccc2c(c1)OCCO2)c1nc(-c2ccco2)oc1NCCCN1CCOCC1	–	·
Cc1ccc(C(=O)NCc2nnc3ccc(-c4ccc(F)cc4)nn23)c(C)c1	?	–
O=C(NCC(F)(F)F)c1ccc2oc(-c3ccncc3)nc2c1	·	–
COCC(=O)NC1CCN(Cc2cccc(-c3ccc(F)c(F)c3)c2)CC1	·	–
COc1ccccc1CCC(=O)N[C@@H]1CN(c2ncccn2)C[C@H]1CN(C)C	31.6µM	–
O=C(NCc1ccc(F)cc1)c1cc(C2CC2)nc2onc(C3CCCNC3)c12 (centres undefined)	–	–
O=C(NCC(F)(F)F)C1CCN(c2ccnc3ccnn23)CC1	·	–
CC(=O)NC12CC3CC(C1)CC(C(=O)NC1CCSCC1)(C3)C2	–	·
O=C(NC1CCc2nn(CC3CC3)c(=O)n2CC1)c1n[nH]c2ccccc12 (centres undefined)	28µM	–
N#Cc1ccc(CNCc2ccc(CN3CCCC3)cc2)cc1	–	·
COc1ccccc1C(=O)Nc1cc(-c2ccncc2)nn1C	·	–
O=C(C1CCCN([S+](=O)([O-])c2cccc(C(F)(F)F)c2)C1)N1CCC(N2CCOCC2=O)CC1 (centres undefined)	·	–
